Source: PubChem BioAssay (several laboratories)
Beta apoptosis = inhibitors of cytokine-induced beta cell apoptosis, primary screen, luminescence; INS-1E cytokine-induced death, ATP luminescence, 48 h; percent of positive-control rescue, neutral wells zero; protection from apoptosis, % (concentration not given with the values); hit rate 0.8% among 300,000;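 active means Every replicate reaches about 75%, or at least half do and their mean reaches it too, limit read from the data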;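 further: 0% = cytokine-treated negative control wells and 100% = positive control rescue; higher means more ATP so stronger rescue from cytokine killing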
Mdm2-MdmX inh = inhibitors of human Mdm2-MdmX association, primary screen, cell-based, luminescence, split luciferase, SaOS-2, uHTS. SaOS-2 split-luciferase Mdm2/MdmX complementation. inhibition, % at 8 µM. hit rate 3% among 330,000. AID 485346, 2010;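 active means inhibition of at least 50% at 8 µM in the primary screen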
Target sequence (O15151 whole entry, looked up): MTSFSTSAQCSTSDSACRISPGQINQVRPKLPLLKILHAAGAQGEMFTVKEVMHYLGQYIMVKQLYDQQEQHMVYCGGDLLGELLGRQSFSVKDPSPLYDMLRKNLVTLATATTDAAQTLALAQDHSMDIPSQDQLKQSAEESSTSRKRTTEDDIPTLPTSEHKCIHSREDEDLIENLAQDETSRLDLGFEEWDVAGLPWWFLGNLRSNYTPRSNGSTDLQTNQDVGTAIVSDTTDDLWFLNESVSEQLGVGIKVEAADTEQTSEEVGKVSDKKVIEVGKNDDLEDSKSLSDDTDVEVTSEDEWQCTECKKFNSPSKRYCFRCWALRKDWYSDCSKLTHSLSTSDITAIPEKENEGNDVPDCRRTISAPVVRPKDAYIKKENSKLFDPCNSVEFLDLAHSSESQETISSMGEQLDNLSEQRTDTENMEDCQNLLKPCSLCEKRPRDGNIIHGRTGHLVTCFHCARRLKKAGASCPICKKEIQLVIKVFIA
Target sequence (Q00987 whole entry, looked up): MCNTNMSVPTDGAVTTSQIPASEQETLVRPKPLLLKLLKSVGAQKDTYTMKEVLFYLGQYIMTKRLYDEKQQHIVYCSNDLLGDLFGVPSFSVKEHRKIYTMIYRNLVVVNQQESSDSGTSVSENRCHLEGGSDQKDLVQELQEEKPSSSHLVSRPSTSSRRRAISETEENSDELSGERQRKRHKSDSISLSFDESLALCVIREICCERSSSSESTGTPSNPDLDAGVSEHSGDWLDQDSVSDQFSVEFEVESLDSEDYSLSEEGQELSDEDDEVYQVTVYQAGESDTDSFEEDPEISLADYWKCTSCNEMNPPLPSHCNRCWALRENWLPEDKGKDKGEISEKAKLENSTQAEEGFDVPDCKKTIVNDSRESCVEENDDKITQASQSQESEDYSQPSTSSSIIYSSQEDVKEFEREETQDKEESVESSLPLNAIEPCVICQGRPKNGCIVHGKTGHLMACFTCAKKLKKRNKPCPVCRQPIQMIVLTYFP
GRIN3A LBD mod = binders of NR3A ligand-binding domain, primary screen, biophysical, differential scanning fluorimetry, uHTS. Glutamate receptor ionotropic, NMDA 3A (GRIN3A) ligand-binding domain. NR3A LBD differential scanning fluorimetry, Tm shift; 0% = protein alone, 100% = glycine-bound protein. Tm shift relative to glycine control, % at 25 µM. hit rate 2.5% among 340,000;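 active means melting temperature shift of at least 10% of the positive control shift, at one fixed dose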
SKKanGAS inh = S. pyogenes SKKanGAS growth inhibitors in kanamycin, primary screen, streptokinase expression inhibitor project, SKKanGAS strain, BacTiter-Glo luminescence | 6 h | inhibition, % at 7.5 µM | hit rate 1.3% among 300,000 | AID 1662, 2009;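 active means mean replicate score, as percent of positive control median, at least 50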;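 further: strain carries kanamycin resistance gene driven by streptokinase promoter and grows in 40 µg/ml kanamycin; loss of luminescence reflects streptokinase promoter inhibition or plain growth inhibition; 0% = median of DMSO wells and 100% = positive control at its reference dose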
CSC inhib = cancer stem cell viability inhibitors, primary screen, luminescence; AID 2717, 2010; inhibition, % at 7.5 µM; hit rate 1.1% among 300,000; cancer stem cell-like cells viability; in the data active means inhibition above about 75%; tested in HMLE shEcad cells
MPTP inh = mitochondrial permeability transition pore inhibitors, primary screen, biochemical, isolated mouse mitochondria, absorbance; hit rate 1.4% among 360,000; Ca2+ swelling absorbance, 30 min; inhibition, % at 10 µM; AID 602449, 2012;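 active means inhibition of 50% or more, scaled per plate between neutral and stimulator controls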;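 further: 0% = DMSO wells given calcium and 100% = 1 mM EGTA wells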
* hit, by the source's call. In the library only some 6.9% were active in any assay of this set; here they are far more common.

How did Cc1ccc(C(=O)O)cc1-c1ccc(C=C2C(=O)c3ccccc3C2=O)o1 do in these assays?
Beta apoptosis: 1.2; Mdm2-MdmX inh: 8.1; GRIN3A LBD mod: 10.1*; SKKanGAS inh: 12.4; CSC inhib: 3.7; MPTP inh: 0.4

How did COc1ccc(NC(=O)c2cc(C3CCCCN3S(=O)(=O)c3ccc(C#N)cc3)on2)c(C)c1 (stereo not drawn) do in these assays?
MPTP inh: 0.3

What do the screens show for `C=CCn1c(=NC(=O)c2ccc(S(=O)(=O)N3CCCc4ccccc43)cc2)sc2cc(S(N)(=O)=O)ccc21`?
Beta apoptosis: 2.3; Mdm2-MdmX inh: 14.6; GRIN3A LBD mod: 13.0*; SKKanGAS inh: 18.5; CSC inhib: inconclusive; MPTP inh: 0.3

What do the screens show for `CCOC(=O)c1ccc(S(=O)(=O)N2CCN(C3CC(=O)N(c4ccc(OC)cc4)C3=O)CC2)cc1` (stereo not drawn)?
GRIN3A LBD mod: -1.1; MPTP inh: -0.9

What do the screens show for `CNC(=O)Nc1ccc(C2SCCS2)cc1`?
Beta apoptosis: 10.0; Mdm2-MdmX inh: 15.9; GRIN3A LBD mod: 2.0; SKKanGAS inh: 12.7; CSC inhib: 6.3; MPTP inh: 3.8

Results for O=C(O)C(NS(=O)(=O)c1ccc(F)cc1)c1ccccc1 (stereo not drawn) ?
Beta apoptosis: -18.1; Mdm2-MdmX inh: -6.9; GRIN3A LBD mod: -13.9; SKKanGAS inh: 4.9; CSC inhib: -11.2; MPTP inh: 0.6

Results for CC(=O)NCCC(=O)Nc1ccc(C)c(F)c1 ?
Beta apoptosis: -5.4; Mdm2-MdmX inh: 10.5; GRIN3A LBD mod: -1.3; SKKanGAS inh: -2.4; CSC inhib: -8.9; MPTP inh: 0.2

How did Oc1ccc(-c2csc(Nc3ccccn3)n2)cc1O do in these assays?
Beta apoptosis: 13.9; Mdm2-MdmX inh: -153.6; GRIN3A LBD mod: 33.4*; SKKanGAS inh: -0.2; CSC inhib: 43.4; MPTP inh: 4.0

Results for COc1cccc(CNc2cccc3cccnc23)c1O ?
Beta apoptosis: 14.1; Mdm2-MdmX inh: 4.4; GRIN3A LBD mod: -4.1; SKKanGAS inh: -1.8; CSC inhib: 11.7; MPTP inh: 1.0

How did CN(C)CCCNc1ncnc2scc(-c3ccccc3)c12 do in these assays?
Beta apoptosis: -16.8; Mdm2-MdmX inh: 31.1; GRIN3A LBD mod: 0.6; SKKanGAS inh: -6.0; CSC inhib: -10.0; MPTP inh: 9.8

Results for CC(C)(C)c1ccc(/C=C/C(=O)c2ccc(NC3=NCCCS3)cc2)cc1 ?
Beta apoptosis: 45.2; Mdm2-MdmX inh: 18.5; GRIN3A LBD mod: -5.8; CSC inhib: 99.1*; MPTP inh: 9.8

How did O=S(=O)(Nc1ccc(C(F)(F)F)cn1)c1ccccc1 do in these assays?
Beta apoptosis: -1.0; Mdm2-MdmX inh: -16.7; GRIN3A LBD mod: 0.9; SKKanGAS inh: -1.6; CSC inhib: -11.2; MPTP inh: 2.0

Results for CCOc1ccc(NC(=O)c2ccc(NC(=S)NC3CC3)cc2)cc1 ?
Beta apoptosis: -0.1; Mdm2-MdmX inh: -15.2; GRIN3A LBD mod: 30.9*; SKKanGAS inh: 0.5; CSC inhib: -7.7; MPTP inh: 1.7

How did Cc1ccc2nc(Nc3nc(-c4ccccc4)cc(=O)[nH]3)nc(C)c2c1 do in these assays?
Beta apoptosis: -0.9; Mdm2-MdmX inh: 34.9; GRIN3A LBD mod: -5.0; SKKanGAS inh: 94.6*; CSC inhib: -5.7; MPTP inh: 1.3

Results for CC(C)(C)C#CC(CCc1ccccc1)OS(N)(=O)=O (stereo not drawn) ?
Beta apoptosis: -5.6; Mdm2-MdmX inh: 3.4; SKKanGAS inh: -3.8; CSC inhib: -5.1

What do the screens show for `O=C(Oc1ccc(-c2cnc3ccccc3n2)cc1)c1ccc(Cl)c([N+](=O)[O-])c1`?
Beta apoptosis: -7.9; Mdm2-MdmX inh: -68.8; GRIN3A LBD mod: -0.9; SKKanGAS inh: 74.0*; CSC inhib: -9.6; MPTP inh: -2.0

Results for O=C(Nc1ccc(OC(F)(F)F)cc1)C1CCCN(C(=O)c2ccc(Cl)cc2)C1 (stereo not drawn) ?
Beta apoptosis: 2.8; Mdm2-MdmX inh: 49.8; GRIN3A LBD mod: -5.6; CSC inhib: 15.1; MPTP inh: 2.7

How did Cc1cc(=O)c(C(=O)O)cn1Nc1ccc(Cl)cc1 do in these assays?
Beta apoptosis: -1.5; Mdm2-MdmX inh: -15.7; GRIN3A LBD mod: -2.7; SKKanGAS inh: 65.1*; CSC inhib: -5.0; MPTP inh: -3.5

How did COc1ccc(N2C(=O)C3C4C=CC(c5ccccc5)(C3C2=O)C2C(=O)N(c3ccc(OC)cc3)C(=O)C42)cc1 (stereo not drawn) do in these assays?
Beta apoptosis: -2.9; Mdm2-MdmX inh: 16.8; GRIN3A LBD mod: 12.1*; SKKanGAS inh: 5.0; CSC inhib: -9.9; MPTP inh: -1.3

What do the screens show for `COc1ccc(C(CCN2CCOCC2)c2c(O)cc(OC)cc2OC)cc1` (stereo not drawn)?
Beta apoptosis: -4.8; Mdm2-MdmX inh: 9.2; GRIN3A LBD mod: 0.8; SKKanGAS inh: 3.9; CSC inhib: -1.2; MPTP inh: -1.0

What do the screens show for `Cc1cccc(NC(=O)c2sc3nc(C)nc(N4CCOCC4)c3c2C)c1`?
MPTP inh: 1.1

How did Cc1cc2c(cc1C)CSC(c1ccc3ccccc3c1O)SC2 do in these assays?
Beta apoptosis: -1.5; Mdm2-MdmX inh: 39.2; GRIN3A LBD mod: 14.7*; SKKanGAS inh: 6.6; CSC inhib: 3.9; MPTP inh: 16.4

How did O=C(NCCc1c[nH]c2ccccc12)c1ccccc1 do in these assays?
Beta apoptosis: 1.4; Mdm2-MdmX inh: -28.4; GRIN3A LBD mod: 12.6*; SKKanGAS inh: 4.2; CSC inhib: -2.9; MPTP inh: -0.5

Results for O=C(CSc1ccccn1)C12CC3CC(CC(C3)C1)C2 ?
Beta apoptosis: -5.7; Mdm2-MdmX inh: 24.9; GRIN3A LBD mod: 12.5*; SKKanGAS inh: 18.0; CSC inhib: 43.7; MPTP inh: 1.1

Results for COc1ccc(-c2csc(Nc3ccc(S(N)(=O)=O)cc3)n2)cc1 ?
Mdm2-MdmX inh: 27.2; GRIN3A LBD mod: 22.7*; SKKanGAS inh: -1.1; CSC inhib: 3.6; MPTP inh: 0.0

What do the screens show for `CN(C)CCCN(C(=O)c1ccc(C(=O)c2ccccc2)cc1)c1nc2ccc(F)cc2s1`?
Beta apoptosis: 3.1; Mdm2-MdmX inh: 21.2; GRIN3A LBD mod: 1.8; SKKanGAS inh: 2.2; CSC inhib: 1.3; MPTP inh: 26.6
